Results on 40 molecules are retold here after PubChem BioAssay (NCATS).

Inconclusive results are not listed. The source made the active and inactive calls. Calls follow the shape of the dose curve; as a rule, active = well fitted curve in the direction sought with a large enough effect in the signal ratio, with a control signal flat (not every such curve was filed as active); inconclusive = small, poorly fitted or top-dose-only effect, or effect the other way, or a change in a side signal; inactive = no such curve, though single readings can be large or run the other way; the % refers to the signal ratio.

Chain of Tyrosine-protein phosphatase non-receptor type substrate 1 (Homo sapiens) + Leukocyte surface antigen CD47 (Homo sapiens) (P78324 whole entry, looked up): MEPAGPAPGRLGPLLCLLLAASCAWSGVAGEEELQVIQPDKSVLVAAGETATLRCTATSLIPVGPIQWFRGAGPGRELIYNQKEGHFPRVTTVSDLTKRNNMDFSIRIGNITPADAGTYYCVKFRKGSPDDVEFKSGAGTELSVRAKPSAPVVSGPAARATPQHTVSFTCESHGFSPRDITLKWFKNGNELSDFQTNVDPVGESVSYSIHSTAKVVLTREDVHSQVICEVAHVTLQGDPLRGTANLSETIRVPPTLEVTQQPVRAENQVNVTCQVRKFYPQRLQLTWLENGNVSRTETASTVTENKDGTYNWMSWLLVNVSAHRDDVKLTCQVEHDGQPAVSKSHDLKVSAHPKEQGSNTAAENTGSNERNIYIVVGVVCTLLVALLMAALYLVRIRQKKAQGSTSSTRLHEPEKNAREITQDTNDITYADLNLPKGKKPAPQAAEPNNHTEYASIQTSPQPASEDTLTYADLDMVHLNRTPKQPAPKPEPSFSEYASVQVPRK
Chain of Tyrosine-protein phosphatase non-receptor type substrate 1 (Homo sapiens) + Leukocyte surface antigen CD47 (Homo sapiens) (Q08722 whole entry, looked up): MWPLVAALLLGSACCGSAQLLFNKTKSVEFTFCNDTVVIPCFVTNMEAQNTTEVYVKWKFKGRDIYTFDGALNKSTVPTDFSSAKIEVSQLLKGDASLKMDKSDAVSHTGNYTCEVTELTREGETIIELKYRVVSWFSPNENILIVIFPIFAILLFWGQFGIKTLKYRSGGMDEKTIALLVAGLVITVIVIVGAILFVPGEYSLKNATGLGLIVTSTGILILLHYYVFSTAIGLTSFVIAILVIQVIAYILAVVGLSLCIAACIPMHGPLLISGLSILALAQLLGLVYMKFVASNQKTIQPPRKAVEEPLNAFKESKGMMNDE

The target in the assay is Tyrosine-protein phosphatase non-receptor type substrate 1 (Homo sapiens) + Leukocyte surface antigen CD47 (Homo sapiens) (UniProt P78324+Q08722). The assay can be described thus: CD47-SIRPalpha protein protein interaction - LANCE assay qHTS validation (AID 1347057). Also: 0% is about no effect. The conditions noted are these: Recombinant CD47-His / biotin-SIRPalpha, TR-FRET ratio; series mostly up to 38.3 µM; activity change, negative = inhibition: at the top concentration. The text has this:
SIRPalpha is a myeloid cell expressed immunomodulatory receptor that binds the tumor expressed immune checkpoint CD47. Therapeutic disruption of this interaction leads to immune-mediated tumor rejection. This assay was used to quantitate CD47-SIRPalpha binding biochemically and evaluate chemical libraries for novel CD47-SIRPalpha inhibitors. To recapitulate the biological interaction of CD47 and SIRPalpha, we designed expression constructs to produce their recombinant, soluble, extracellular interaction domains. CD47 was produced with an N-terminal 6His tag. SIRPalpha was produced with an N-terminal Avi-Tag for site-specific biotin incorporation. The CD47-SIRPalpha interaction was measured by TR-FRET using affinity tag linked reagents (anti-6His-Eu donor and streptavidin-APC acceptor). SIRPalpha without biotin incorporation was used as a positive control inhibitor.
PROTOCOL TABLE (as described by Miller, T. et al. 2019)
SEQUENCE No. (e.g., 1, 2, 3, etc.); […] (e.g., Cells, Incubation, Reagent, etc.); VALUE and DESCRIPTION.
1a. Reagent. 3 uL CD47-His (12.5 nM) and Anti-His Eu Donor reagent (3 nM) added to respective wells in Assay buffer; white/solid bottom high base, med bind 1536-well plates (Greiner 789075)
1b. Reagent. 2 uL Assay buffer negative control for background fluorescence
2. Reagent. 23 nL library compounds (7-pt, 1:4 intraplate titration series) or DMSO control transferred by Pin Tool
3. Centrifuge. Centrifuge plate for 30 s at 1000 RPM
4. Incubation.#Incubate reagents at room temperature for 30 min, protected from light
5. Reagent. 2 uL SIRPalpha-biotin (100 nM) in Assay buffer
6. Incubation.#Incubate reagents at room temperature for 30 min, protected from light
7. Reagent. 1 uL SAV-APC (26 nM) acceptor reagent added to respective wells
8. Centrifuge. Centrifuge plate for 30 s at 1000 RPM
9. Incubation. Incubate reagents at room temperature for 30 min, protected from light
10. Detector. Measure Top TR-FRET on EnVision (Eu/APC filter set); calculate ratio Ch1/Ch2
1. Assay buffer composition.#Phosphate buffered saline (PBS; 10 mM Phosphate, 137 mM NaCl, and 2.7 mM KCl; pH 7.4), 0.05% IGEPAL CA-630
2. 23nL of […] library compounds (7 plates) or DMSO vehicle control transferred to 9 Greiner white/solid bottom high base, TC plates in 7 interplate 1:5 titrations (see Yasgar, A. et al. 2008) with Pintool. Two of the 9 plates are DMSO-only in compound field at beginning and end of compound library-treated plates.
10. Detector settings#Mirror = LANCE/DELFIA Dual Enh; Ex. Filter = UV2[TRF] 320; Em. Filter = APC 665; 2nd Em. Filter = Europium 615; Measurement h = 6.5; Ex. light (%) = 100; Delay = 60 us; Window t = 100 us; No. Seq. windows = 1; Time between flashes = 2000us; No. of flashes = 100; No. of flashes for 2nd detector = 100; Calculation: "Ratio Ch1/Ch2"
Background: TR-FRET usually uses a lanthanide donor and a delayed reading to cut background.
Take `NC(=NCCC[C@H](N)C(=O)O)N[N+](=O)[O-]`: the “activity change, negative = inhibition” value was 2.24% (inactive).

With `S=C(NC1CCCCC1)N1CCC(c2cnc[nH]2)CC1`, the “activity change, negative = inhibition” value was 1.9% (inactive).

In the case of `CNCCc1c[nH]c2ccc(O)cc12`, the “activity change, negative = inhibition” value was 5.3% (inactive).

`CN[C@@H]1C[C@@H](c2ccc(Cl)c(Cl)c2)c2ccccc21`: the “activity change, negative = inhibition” value was 0.0858% (inactive).

`NC1CCc2cc(O)c(O)cc2C1` (stereo not given): the “activity change, negative = inhibition” value is 0% (inactive).

In the case of `COC(=O)[C@@H](N)CCCN=C(N)N[N+](=O)[O-]`, the “activity change, negative = inhibition” value is 2.15% (inactive).

As for `Oc1ccc2c3c1O[C@H]1c4[nH]c5c(c4C[C@@]4(O)[C@@H](C2)N(CC2CC2)CC[C@]314)C[C@@]1(O)[C@H]2Cc3ccc(O)c4c3[C@@]1(CCN2CC1CC1)[C@H]5O4`, the “activity change, negative = inhibition” value was -0.15% (inactive).

Take `C[C@@H](N)Cc1cnc[nH]1`: the “activity change, negative = inhibition” value is -1.32% (inactive).

`CCCCc1ccc(C(=O)O)nc1`: the “activity change, negative = inhibition” value was -0.0695% (inactive).

`NCCc1c[nH]c2ccc(O)cc12`: the “activity change, negative = inhibition” value is 1.65% (inactive).

Take `O=C(Cc1ccc(Cl)c(Cl)c1)N1CCCCC1CN1CCCC1` (stereo not given): the “activity change, negative = inhibition” value was 0.0711% (inactive).

Regarding `NC(CP(=O)(O)O)C(=O)O` (stereo not given), the “activity change, negative = inhibition” value is 0.659% (inactive).

As to `C[C@]12N[C@H](Cc3ccccc31)c1ccccc12`, the “activity change, negative = inhibition” value was -1.06% (inactive).

For the molecule `CC1=NN=C(c2ccc(N)cc2)c2cc3c(cc2C1)OCO3`, the “activity change, negative = inhibition” value was 0.405% (inactive).

Regarding `CC(=O)[C@H]1CCC2C3CC[C@H]4C[C@H](O)CC[C@]4(C)C3CC[C@@]21C` (stereo not given in full), the “activity change, negative = inhibition” value was 0.123% (inactive).

Regarding `CC[C@@H](C(N)=O)N1CCCC1=O`, the “activity change, negative = inhibition” value is -0.352% (inactive).

In the case of `O=C(N[C@H]1CN2CCC1CC2)c1ccc(Cl)cc1`, the “activity change, negative = inhibition” value is 1.1% (inactive).

Take `CCCN(CCC)[C@@H]1CCc2ccc(O)cc2C1`: the “activity change, negative = inhibition” value was 1.04% (inactive).

With `COc1ccc2c(c[n+](C)c3c4cc5c(cc4ccc23)OCO5)c1OC`, the “activity change, negative = inhibition” value is 0.798% (inactive).

In the case of `CS(=N)(=O)CC[C@H](N)C(=O)O` (stereo not given in full), the “activity change, negative = inhibition” value is -0.745% (inactive).

`C[C@]12CCC3C(CC[C@H]4C[C@H](O)CC[C@]34C)C1CC[C@@H]2C(=O)CO` (stereo not given in full): the “activity change, negative = inhibition” value is 2.9% (inactive).

Take `C[C@@H]1O[C@H](C[N+](C)(C)C)C[C@H]1O`: the “activity change, negative = inhibition” value was 0.704% (inactive).

With `C[N+]1(C)C2CCC1CC(OC(=O)C(CO)c1ccccc1)C2` (stereo not given), the outcome was inactive.

As to `CC(C)NC(C)Cc1ccc(I)cc1` (stereo not given), the “activity change, negative = inhibition” value is -1.58% (inactive).

As for `CCCN1CCO[C@@H]2c3cc(O)ccc3OC[C@H]21`, the “activity change, negative = inhibition” value is 1.52% (inactive).

As for `CC(C)Oc1cccnc1N(C)C1CCN(Cc2ccccc2)CC1`, the “activity change, negative = inhibition” value was -0.132% (inactive).

For the molecule `NC(=O)CN1CC(O)CC1=O` (stereo not given), the “activity change, negative = inhibition” value is -0.484% (inactive).

On to `CC[C@@]1(O)C(=O)OCc2c1cc1n(c2=O)Cc2cc3ccccc3nc2-1`, for which the “activity change, negative = inhibition” value is 1.5% (inactive).

On to `C=CCN1CC[C@]23CCCCC2[C@H]1Cc1ccc(O)cc13` (stereo not given in full), for which the “activity change, negative = inhibition” value is -3.23% (inactive).

For `O=C1CCCN1CC#CCN1CCCC1`, the “activity change, negative = inhibition” value is 0.0978% (inactive).

Regarding `C/C=C(/C)C(=O)O[C@H]1C(C)=C2[C@H]([C@@H]1OC(=O)CCCCCCC)[C@@](C)(OC(C)=O)C[C@H](OC(=O)CCC)[C@@]1(O)[C@H]2OC(=O)[C@@]1(C)O`, the “activity change, negative = inhibition” value is -0.791% (inactive).

For the molecule `CC(Cc1ccc(O)cc1)NCC(O)c1cc(O)cc(O)c1` (stereo not given), the “activity change, negative = inhibition” value is -0.547% (inactive).

As to `CN1C2CCC1CC(OC(=O)c1cc(Cl)cc(Cl)c1)C2` (stereo not given), the “activity change, negative = inhibition” value was 0.704% (inactive).

In the case of `O=C(O)Cc1cnc[nH]1`, the “activity change, negative = inhibition” value is 0.582% (inactive).

Regarding `NCCc1c[nH]c2ccccc12`, the “activity change, negative = inhibition” value was -0.132% (inactive).

With `NC(CCP(=O)(O)O)C(=O)O` (stereo not given), the “activity change, negative = inhibition” value is -0.352% (inactive).

Regarding `O=C(O)CC[N+](=O)[O-]`, the “activity change, negative = inhibition” value is 0.552% (inactive).

`Clc1cnc(Oc2ccc(Oc3ncc(Cl)cc3Cl)cc2)c(Cl)c1`: the “activity change, negative = inhibition” value is -0.44% (inactive).

For the molecule `COc1cc(C(O)CN)ccc1O` (stereo not given), the “activity change, negative = inhibition” value was 2.31% (inactive).

With `c1ccc(CCCN2CCN(CCOC(c3ccccc3)c3ccccc3)CC2)cc1`, the “activity change, negative = inhibition” value was 1.8% (inactive).
